# Measurements published in PubChem BioAssay (NCATS).
# Inconclusive results are not listed. Entries that show only a call come without a potency. Active and inactive are the calls of the source. Calls come from the whole dose curve; as a rule, active = well fitted inhibition curve with a large enough effect; inconclusive = small, poorly fitted or top-dose-only effect; inactive = no such curve, though single readings can be large or run the other way. Where a SMILES comes first, the peptide text is derived from it. The star is where a group is joined. βNA = c1ccc2cc(N*)ccc2c1; Cbz = O=C(OCc1ccccc1)*
# Test: Primary qHTS for inhibitors of nuclear receptor binding SET domain protein 2 (NSD2) in an RCH-ACV wild type WT cells (2C) (AID 1645877); note: nearly all actives have a fitted effect of over 70% in size
# Details: RCH-ACV (leukaemia line) NSD2 WT (2C) viability, CellTiter-Glo, 72 h; series mostly up to 44.9 µM
# Potency is the fitted concentration of half-maximal effect.
Compound,Potency,"activity change, negative = cell killing"
CC1(O)CC(O)C2C(C(=O)O)=COC(OC3OC(CO)C(O)C(O)C3OC(=O)/C=C/c3ccc(O)cc3)C21 (centres undefined),inactive,
CC1=C2CC(O)(C(C)(C)O)C(O[C@@H]3O[C@H](CO)[C@@H](O)[C@H](O)[C@H]3O)CC(C)C2CC1=O (some centres undefined),inactive,
CC1CCC2(C(=O)O)CCC3(C)C(=CCC4C5(C)C[C@@H](O)[C@@H](O)C(C)(CO)C5CCC43C)C2C1(C)O (some centres undefined),3.17 µM (active),
C/C(=C\C1CCC(C)C2CCC3(C)OC123)C(=O)O (centres undefined),inactive,
CC1=CC(=O)[C@]2(O[C@@H]3O[C@@H](C)[C@H](O)[C@@H](O)[C@H]3O)C=CO[C@@H](O[C@@H]3O[C@H](CO)[C@@H](O)[C@H](O)[C@H]3O)[C@H]12,inactive,
CC(=O)OC1CC(C(C)(C)O)OC2CCC3(C)OC4=C(C(=O)C=C5C(C)C(OC(C)=O)C6(C)C(C)OC546)C(O)C3C12C (centres undefined),inactive,
COC(=O)C1=COC(O[C@@H]2O[C@H](CO)[C@@H](O)[C@H](O)[C@H]2O)/C(=C\COC(=O)/C=C/c2ccccc2)C1CC(=O)OCCc1ccc(O)cc1 (some centres undefined),inactive,
CC(C)c1ccc2c(c1)[C@H](O)CC1[C@@](C)(C(=O)O)CCC[C@]21C (some centres undefined),inactive,
CC12CC(O)C(O)C=C1c1cc(O)cc(O)c1C(=O)O2 (centres undefined),inactive,
C/C=C(\C)C(=O)OC[C@H]1O[C@@H](O[C@H]2[C@@H](O[C@H]3O[C@H](COC(=O)/C(C)=C/C)[C@@H](O)[C@H](O)[C@H]3O[C@@H]3O[C@H](CO)[C@@H](O)[C@H](OC(=O)/C(C)=C/C)[C@H]3O)O[C@H](COC(=O)/C(C)=C/C)[C@@H](O)[C@@H]2O)[C@H](O)[C@@H](O)[C@@H]1O,,-10.6% [at 9.23 µM] (inactive)
CC(=O)OC/C(=C/C(=O)O)CC[C@@H]1C(C)=CC(=O)[C@@H]2C(C)(C)CCC[C@@]12C,inactive,
C/C1=C\CC[C@]2(C)O[C@H]2C(=O)c2c(C)coc2C1,inactive,
CC1=CC(=O)C2C(C)(C)CCC[C@]2(C)[C@H]1CC[C@H](C)CC(=O)O (some centres undefined),inactive,
OC[C@@]1(O)CO[C@H](OC[C@H]2O[C@@H](OC(CCCCc3ccc(O)cc3)CCc3ccc(O)cc3)[C@H](O)[C@@H](O)[C@@H]2O)[C@@H]1O (some centres undefined),inactive,
CCC/C=C1\OC(=O)C2=C1CCC(O)C2O (centres undefined),inactive,
O=C(O)c1ccncc1Nc1nn(CCN2CCC(F)(F)CC2)c2ccc(F)cc12,inactive,
CC(C)CC(=O)NCCn1cc(C(=O)O)c(=O)cc1C(O)c1ccccc1 (centres undefined),inactive,
C=C1CC[C@H]2[C@@](C)(CCC(O)[C@@]2(C)CO)[C@@H]1/C=C/C(=C\C(=O)O)C(=O)O (some centres undefined),inactive,
CC1=C2C[C@@]3(C)C(CCC[C@@H]3C)C(O)C2(O)OC1=O (some centres undefined),23 µM (active),
C=C1C(O)CC2C(C(=O)O)=COC(OC3OC(CO)C(O)C(O)C3OC(=O)/C=C\c3ccc(O)cc3)C12 (centres undefined),inactive,

Compound,Potency,"activity change, negative = cell killing"
CC1(C)CC[C@]2(C(=O)O[C@@H]3O[C@H](CO)[C@@H](O)[C@H](O)[C@H]3O)CC[C@]3(C)C(=CCC4[C@@]5(C)C[C@@H](O)[C@H](O)[C@@](C)(CO)C5[C@H](O)C[C@]43C)C2[C@@H]1O (some centres undefined),inactive,
CC(C)CC(NC(=O)OCc1ccccc1)C(=O)NC(CC(C)C)C(=O)NC(CCC(=O)O)C(=O)Nc1ccc2ccccc2c1 (stereo not drawn) (Cbz-Leu-Leu-Glu-βNA; configuration not given here),inactive,
O=C1C(Cl)=C(N2CCOCC2)C(=O)N1c1ccc(Cl)c(Cl)c1,8.93 µM (active),
Cn1cc(Nc2cnccc2C(=O)O)c2cccnc21,inactive,
NC1Nc2ccccc2C1(N)CC1NC(=O)C(Cc2ccccc2)NC(=O)C(Cc2ccccc2)NC1=O (centres undefined),inactive,
C=C1C[C@]23C[C@@]1(O)CC[C@H]2[C@@]12C=C[C@H](O)[C@@](C)(C(=O)O1)[C@H]2[C@@H]3C(=O)O,inactive,
COc1ccc(C2(O)c3c(ccc4c3OC(C)(CCC=C(C)C)C=C4)NC(=O)C2OC)cc1 (centres undefined),inactive,
O=C(O)CCc1c(C(=O)O)[nH]c2cc(Cl)cc(Cl)c12,inactive,
CC(O)C1CCC2C3CCC4CC(OC5OC(C(=O)O)C(O)C(O)C5O)CCC4(C)C3CCC12C (centres undefined),inactive,
COc1cc(/C=C/C(=O)O[C@H]2[C@H](O)[C@@H](CO)O[C@@]2(CO)O[C@H]2O[C@H](CO)[C@@H](O)[C@H](O)[C@H]2O)cc(OC)c1O,inactive,
O=C(O)/C=C/c1ccc(O[C@@H]2O[C@H](CO)[C@@H](O)[C@H](O)[C@H]2O)cc1,inactive,
COC(=O)C1=CO[C@@H](O[C@@H]2O[C@H](CO)[C@@H](O)[C@H](O)[C@H]2O)[C@@H]2C(CO)=CC[C@H]12,inactive,
CC1(C)CC2C(O)C3=C(CC(C)(O)C2C1)C(=O)OC3 (centres undefined),inactive,
C=C1CC[C@@H]2[C@@](C)(CO[C@@H]3O[C@H](CO)[C@@H](O)[C@H](O)[C@H]3O)[C@H](O)CC[C@@]2(C)[C@@H]1CC/C(C)=C/CO[C@@H]1O[C@H](CO)[C@@H](O)[C@H](O)[C@H]1O,inactive,
OC[C@@]1(O)CO[C@H](OC[C@H]2O[C@@H](OC(CCCCc3ccc(O)cc3)CCc3ccc(O)cc3)[C@H](O[C@H]3OC[C@](O)(CO)[C@H]3O)[C@@H](O)[C@@H]2O)[C@@H]1O (some centres undefined),inactive,
COc1cc2c(c(O)c1OC/C=C(\C)CC/C=C(/C)CCC=C(C)C)CN(C(CCC(=O)O)C(=O)O)C2=O (centres undefined),inactive,
O=C(/C=C/c1ccc(O)cc1)OC[C@H]1O[C@@H](O/C(=C\c2ccccc2)C(=O)O)[C@H](O)[C@@H](O)[C@@H]1O,inactive,
O=C(Nc1ccn(Cc2c(F)cccc2C(F)(F)F)n1)c1c(F)cccc1F,,-25.3% [at 9.23 µM] (inactive)
C/C=C/C=C/C=C/C(=O)O[C@@H]1[C@@H](OC)C2=C(C(=O)N(C(CCC(=O)O)C(=O)O)C2)[C@@]2(C)CCCC(C)(C)[C@H]12 (some centres undefined),inactive,
